# According to PubChem BioAssay (EPA / NIEHS):
# Several values for one entry are separate records, joined by “and”; a condition that tells them apart may be missing. Equal entries are not always repeated. Where a structure was tested more than once in an assay, its records may differ in their call. Activity calls are given as the source filed them. Rule for the calls: active = hit-call score of the fitted dose curve at least 0.9, where 1 is the maximum; inactive = score below 0.9.
# Columns and labels:
# Details in all cases: primary human HUVEC with PBMC; actives raise or lower the signal
# [1] = read-out: Monocyte Chemoattractant Protein-1 (MCP1), CCL2 (gene 6347); test: BSK_LPS_MCP1: BioMAP Diversity Plus: LPS Assay for Monocyte Chemoattractant Protein-1 (MCP1) Biomarker Activity (AID 2283081);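 for AC50: secreted MCP-1 protein quantified by ELISA in culture supernatant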
# In short: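 Human umbilical vein endothelial cells co-cultured with PBMC, LPS-stimulated; secreted MCP-1 measured by ELISA 24 h after compound addition. Bidirectional curve fitting against DMSO baseline; SRB total-protein staining in parallel cultures for cytotoxicity.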
# [2] = BSK_LPS_PGE2: BioMAP Diversity Plus: LPS Assay for Prostaglandin E2 (PGE2) Biomarker Activity (AID 2283082);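 for AC50: secreted prostaglandin E2 measured by ELISA in LPS-stimulated co-culture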
# In short: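 Endpoint derived from bidirectional curve fitting versus DMSO of ELISA-measured PGE2 in LPS-stimulated human primary vascular co-culture (HUVEC with PBMC) harvested at 24 h.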
# [3] = read-out: Macrophage colony-stimulating factor (MCSF), CSF1 (gene 1435); test: BSK_LPS_MCSF: BioMAP Diversity Plus: LPS Assay for Macrophage colony-stimulating factor (MCSF) Biomarker Activity (AID 2283083)
# In short: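 HUVEC–PBMC co-culture, M-CSF measured by ELISA 24 h after chemical dosing. Fitted in both directions relative to DMSO as negative control; overt cytotoxicity assessed by SRB total-protein staining in parallel cultures.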
# [4] = read-out: Tissue Factor, F3 (gene 2152); test: BSK_LPS_TissueFactor: BioMAP Diversity Plus: LPS Assay for Tissue Factor Biomarker Activity (AID 2283084)
# In short: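 Human umbilical vein endothelial cells co-cultured with PBMC were dosed with compound. Cell-surface CD142 was measured by ELISA 24 h later. Activity was fitted bidirectionally against DMSO, with SRB total-protein staining in parallel cultures for cytotoxicity.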
# [5] = read-out: Tumor necrosis factor (Homo sapiens) (UniProt P01375); test: BSK_LPS_TNFa: BioMAP Diversity Plus: LPS Assay for Tumour Necrosis Factor alpha (TNFa) Biomarker Activity (AID 2283085)
# In short: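 Primary human vascular co-culture of HUVEC and PBMC; TNFa ELISA 24 h after treatment, analysed as increase or decrease relative to DMSO control.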
# [6] = read-out: Vascular cell adhesion molecule 1 (VCAM1), VCAM1 (gene 7412); test: BSK_LPS_VCAM1: BioMAP Diversity Plus: LPS Assay for Vascular cell adhesion molecule 1 (VCAM1) Biomarker Activity (AID 2283086)
# In short: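 Primary human vascular co-culture (umbilical vein endothelium plus PBMC) stimulated with LPS received chemical; 24 h later VCAM-1 was read by ELISA. Overt cytotoxicity was assessed by sulforhodamine B staining of parallel cultures at the same time point.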
# CD40, CD40 (gene 958) = test: BSK_SAg_CD40: BioMAP Diversity Plus: SAg Assay for CD40 Biomarker Activity (AID 2283088)
# In short: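 HUVEC plus PBMC co-culture, superantigen-activated, with CD40 read by ELISA 24 h after dosing. Curves fitted in both directions against DMSO. Overt cytotoxicity checked by parallel SRB total-protein staining.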
# CD69, CD69 (gene 969) = test: BSK_SAg_CD69: BioMAP Diversity Plus: SAg Assay for CD69 Biomarker Activity (AID 2283089);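 for AC50: cell surface CD69 protein quantified by ELISA with fluorescence detection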
# In short: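 Primary human vascular co-culture (umbilical vein endothelium with peripheral blood mononuclear cells) exposed to test chemical for 24 h. CD69 levels quantified by fluorescence ELISA; DMSO served as negative control for bidirectional fitting.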
# [7] = read-out: Monocyte Chemoattractant Protein-1 (MCP1), CCL2 (gene 6347); test: BSK_SAg_MCP1: BioMAP Diversity Plus: SAg Assay for Monocyte Chemoattractant Protein-1 (MCP1) Biomarker Activity (AID 2283090)
# In short: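 MCP-1 levels in the endothelial–PBMC SAg co-culture were quantified by ELISA at 24 h post-dosing; both increases and decreases versus DMSO scored. Cytotoxicity monitored by SRB total protein in parallel cultures.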
# CD38, CD38 (gene 952) = test: BSK_SAg_CD38: BioMAP Diversity Plus: SAg Assay for CD38 Biomarker Activity (AID 2283087)
# In short: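 Fluorescence ELISA of cell-surface CD38 served as the read-out, with either increase or decrease fitted against DMSO controls. Cells were a human umbilical vein endothelium plus PBMC co-culture under SEB/TSST-1 stimulation, measured 24 h after dosing.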
# Chain of Tumor necrosis factor (Homo sapiens) (P01375 whole entry, looked up): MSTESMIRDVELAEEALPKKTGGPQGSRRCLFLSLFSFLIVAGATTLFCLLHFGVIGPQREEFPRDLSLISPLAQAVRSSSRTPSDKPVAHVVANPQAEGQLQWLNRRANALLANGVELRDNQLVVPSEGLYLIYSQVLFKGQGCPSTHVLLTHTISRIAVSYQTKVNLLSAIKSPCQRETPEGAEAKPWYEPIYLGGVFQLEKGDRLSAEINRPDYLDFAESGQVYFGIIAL
smiles,measurement,setting,value
O=S(=O)(O)C(F)(F)C(F)(F)C(F)(F)C(F)(F)C(F)(F)C(F)(F)C(F)(F)C(F)(F)C(F)(F)C(F)(F)F,AC50,[1],6.6 µM (active)
same,outcome,[1],inactive
same,outcome,[2],inactive
same,outcome,[3],inactive
same,AC50,[4],13.3 µM (active)
same,outcome,[4],inactive
same,AC50,[5],8.87 µM (active) and 13.3 µM (active)
same,outcome,[6],inactive
same,AC50,"CD40, CD40 (gene 958)",13.3 µM (active) and 7.42 µM (active)
same,outcome,"CD69, CD69 (gene 969)",inactive
same,AC50,[7],8.67 µM (active)
same,outcome,[7],inactive
CN(C)c1ccc(C(=C2C=CC(=[N+](C)C)C=C2)c2ccccc2)cc1,AC50,[1],0.0133 µM (active)
same,AC50,[2],8.2 nM (active)
same,AC50,[3],0.0379 µM (active)
same,AC50,[4],0.025 µM (active)
same,AC50,[5],0.0138 µM (active)
same,AC50,[6],0.00781 µM (active)
same,AC50,"CD38, CD38 (gene 952)",53.5 nM (active)
same,AC50,"CD40, CD40 (gene 958)",0.00857 µM (active)
same,AC50,"CD69, CD69 (gene 969)",0.00338 µM (active)
same,AC50,[7],0.026 µM (active)
Cc1ccc(N=Nc2c(O)ccc3ccccc23)c(C)c1,outcome,[1],inactive
same,outcome,[2],inactive
same,outcome,[3],inactive
same,AC50,[4],7.3 µM (active)
same,outcome,[5],inactive
same,outcome,[6],inactive
same,outcome,"CD38, CD38 (gene 952)",inactive
same,outcome,"CD69, CD69 (gene 969)",inactive
same,outcome,[7],inactive
COCN(COC)c1nc(N(COC)COC)nc(N(COC)COC)n1,outcome,[1],inactive
same,outcome,[2],inactive
same,outcome,[3],inactive
same,outcome,[4],inactive
same,outcome,[5],inactive
same,outcome,[6],inactive
same,outcome,"CD40, CD40 (gene 958)",inactive
same,outcome,"CD69, CD69 (gene 969)",inactive
same,outcome,[7],inactive
C=COC(=O)C(C)(C)CCCCCC,AC50,[1],31 µM (active)
same,outcome,[2],inactive
same,AC50,[3],32.4 µM (active)
same,AC50,[4],32.5 µM (active)
same,AC50,[5],0.371 µM (active)
same,AC50,[6],31.1 µM (active)
same,outcome,"CD38, CD38 (gene 952)",inactive
same,AC50,"CD69, CD69 (gene 969)",20 µM (active)
same,AC50,[7],31.1 µM (active)
OCCN1CN(CCO)CN(CCO)C1,AC50,[1],13.1 µM (active)
same,outcome,[2],inactive
same,AC50,[3],25.7 µM (active)
same,AC50,[4],20 µM (active)
same,AC50,[5],36.6 µM (active)
same,AC50,[6],31.1 µM (active)
same,AC50,"CD40, CD40 (gene 958)",31.1 µM (active)
same,AC50,"CD69, CD69 (gene 969)",38.7 µM (active)
same,AC50,[7],20 µM (active)
CCCCCCCCCCCC,AC50,[1],36.3 µM (active)
same,outcome,[1],inactive
same,AC50,[2],12.9 µM (active) and 14 µM (active)
same,outcome,[3],inactive
same,AC50,[4],16.7 µM (active)
same,outcome,[4],inactive
same,AC50,[5],28.7 µM (active) and 20.7 µM (active)
same,AC50,[6],33 µM (active) and 31 µM (active)
same,outcome,"CD38, CD38 (gene 952)",inactive
same,outcome,"CD69, CD69 (gene 969)",inactive
same,outcome,[7],inactive
CCCCCCCCCCCCCCCCCC[N+](C)(C)Cc1ccccc1,AC50,[1],2.97 µM (active)
same,outcome,[2],inactive
same,AC50,[3],2.73 µM (active)
same,AC50,[4],2.69 µM (active)
same,AC50,[5],3.58 µM (active)
same,AC50,[6],3.09 µM (active)
same,AC50,"CD40, CD40 (gene 958)",2.74 µM (active)
same,AC50,"CD69, CD69 (gene 969)",2.73 µM (active)
same,AC50,[7],3.01 µM (active)
Oc1c(Cl)cc(Cl)cc1Sc1cc(Cl)cc(Cl)c1O,AC50,[1],31.4 µM (active) and 30.1 µM (active)
same,AC50,[2],20000 nM (active)
same,outcome,[2],inactive
same,AC50,[3],26.3 µM (active)
same,AC50,[4],34 µM (active) and 33.6 µM (active)
same,AC50,[5],29.9 µM (active) and 30 µM (active)
same,AC50,[6],32.9 µM (active) and 30.9 µM (active)
same,AC50,"CD38, CD38 (gene 952)",9.47 µM (active) and 9.95 µM (active)
same,AC50,"CD69, CD69 (gene 969)",13.2 µM (active) and 16.2 µM (active)
same,AC50,[7],8.87 µM (active) and 5.21 µM (active)
N=C(N)c1ccc(OCCCCCOc2ccc(C(=N)N)cc2)cc1,outcome,[1],inactive
same,outcome,[2],inactive
same,AC50,[3],13.5 µM (active)
same,outcome,[4],inactive
same,outcome,[5],inactive
same,outcome,[6],inactive
same,outcome,"CD38, CD38 (gene 952)",inactive
same,AC50,"CD69, CD69 (gene 969)",1.21 µM (active)
same,outcome,[7],inactive
O=P(O)(O)CCC(F)(F)C(F)(F)C(F)(F)C(F)(F)C(F)(F)C(F)(F)F,outcome,[1],inactive
same,outcome,[2],inactive
same,outcome,[3],inactive
same,AC50,[4],5.95 µM (active)
same,outcome,[4],inactive
same,outcome,[5],inactive
same,outcome,[6],inactive
same,outcome,"CD38, CD38 (gene 952)",inactive
same,outcome,"CD69, CD69 (gene 969)",inactive
same,outcome,[7],inactive
OCC(F)(F)C(F)(F)C(F)(F)C(F)(F)C(F)(F)C(F)(F)C(F)(F)C(F)(F)C(F)(F)C(F)(F)C(F)(F)F,outcome,[1],inactive
same,AC50,[2],42.7 nM (active) and 227 nM (active)
same,AC50,[3],0.417 µM (active)
same,outcome,[3],inactive
same,outcome,[4],inactive
same,AC50,[5],1.01 µM (active)
same,outcome,[5],inactive
same,outcome,[6],inactive
same,outcome,"CD69, CD69 (gene 969)",inactive
same,outcome,[7],inactive
O=C1c2ccc(O)c(O)c2C(=O)c2c(O)ccc(O)c21,outcome,[1],inactive
same,outcome,[2],inactive
same,outcome,[3],inactive
same,outcome,[4],inactive
same,outcome,[5],inactive
same,outcome,[6],inactive
same,outcome,"CD38, CD38 (gene 952)",inactive
same,outcome,"CD69, CD69 (gene 969)",inactive
same,outcome,[7],inactive
